IDE exosite FP = exo-site inhibitors of human IDE, primary screen, biochemical, fluorescence anisotropy, probe displacement. Insulin-degrading enzyme (Homo sapiens), P14735. purified IDE, FL-6b probe fluorescence polarization; active compounds read low. z-score at 20 µM. 17,000 compounds, 6.3% hits. AID 1259349, 2017;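 active means z-score of -3 or lower, meaning strong loss of probe binding signal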;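 further: His-tagged human IDE residues 42-1019 made in E. coli with 30 nM FL-6b probe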
Target sequence (P14735 42-1019 limits assumed): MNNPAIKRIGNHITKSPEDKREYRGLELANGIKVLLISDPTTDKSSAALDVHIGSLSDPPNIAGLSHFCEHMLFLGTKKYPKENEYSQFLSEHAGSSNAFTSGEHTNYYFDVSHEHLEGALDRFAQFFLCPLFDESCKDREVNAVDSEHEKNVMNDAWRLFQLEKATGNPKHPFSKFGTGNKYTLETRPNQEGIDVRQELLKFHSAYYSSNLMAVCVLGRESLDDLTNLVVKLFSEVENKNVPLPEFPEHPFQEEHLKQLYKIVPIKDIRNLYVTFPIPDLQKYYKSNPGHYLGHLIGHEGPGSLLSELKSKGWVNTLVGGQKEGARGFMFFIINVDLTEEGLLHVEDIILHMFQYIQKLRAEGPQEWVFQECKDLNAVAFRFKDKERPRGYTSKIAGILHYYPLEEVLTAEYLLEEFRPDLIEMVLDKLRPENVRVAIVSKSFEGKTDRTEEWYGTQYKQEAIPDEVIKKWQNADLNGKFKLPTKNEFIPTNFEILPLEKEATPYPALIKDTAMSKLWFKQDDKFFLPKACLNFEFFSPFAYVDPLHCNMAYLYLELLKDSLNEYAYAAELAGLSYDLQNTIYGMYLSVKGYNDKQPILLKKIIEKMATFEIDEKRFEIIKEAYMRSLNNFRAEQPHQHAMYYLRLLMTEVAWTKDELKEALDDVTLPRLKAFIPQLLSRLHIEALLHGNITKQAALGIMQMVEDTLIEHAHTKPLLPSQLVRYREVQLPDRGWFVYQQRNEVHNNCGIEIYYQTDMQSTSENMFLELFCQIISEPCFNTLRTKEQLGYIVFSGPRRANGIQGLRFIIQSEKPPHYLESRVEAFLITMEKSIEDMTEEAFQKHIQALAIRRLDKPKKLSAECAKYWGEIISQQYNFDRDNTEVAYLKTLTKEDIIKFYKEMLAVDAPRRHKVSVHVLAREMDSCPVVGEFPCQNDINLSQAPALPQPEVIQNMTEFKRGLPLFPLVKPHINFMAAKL
An asterisk follows results filed as active; ! = a repeat was not active. The full list was thinned out, with hits kept by preference.

SMILES | IDE exosite FP
CC(C)NC(=O)N1CC(=O)N2[C@H](CO)[C@@H](c3ccc(C#CCN(C)C)cc3)[C@@H]2C1 | 4.72
CCCC#Cc1ccc([C@@H]2[C@H](CO)N3C(=O)CN(C(=O)NCCC)C[C@@H]23)cc1 | 1.51
O=C(Nc1cccc(F)c1)N1CCCCN2[C@H](C1)[C@H](c1ccc(C#CC3CC3)cc1)[C@@H]2CO | 3.86
COc1cccc(C#Cc2ccc([C@@H]3[C@@H](C#N)N(C(=O)C4CCCCC4)[C@H]3CO)cc2)c1 | 2.35
COCC(=O)N1CC(=O)N2[C@H](CO)[C@@H](c3ccc(C#CC4CC4)cc3)[C@H]2C1 | 0.0892
CCN(C[C@H]1[C@H](c2ccccc2)[C@@H](CO)N1C(C)=O)C(=O)NC(C)C | -0.607
O=C(Nc1cccc(F)c1)N1CC(=O)N2[C@H](CO)[C@H](c3ccc(-c4ccc(F)cc4)cc3)[C@H]2C1 | 2.57
COc1cccc(S(=O)(=O)N[C@@H]2CC[C@H](CC(=O)NC3Cc4ccccc4C3)O[C@@H]2CO)c1 | 0.606
O=C(Cc1ccccc1)N1CC(=O)N2[C@H](CO)[C@@H](c3ccc(Br)cc3)[C@H]2C1 | 0.344
CCCC#Cc1ccc([C@@H]2[C@H]3CN(C(=O)CN4CCOCC4)CC(=O)N3[C@H]2CO)cc1 | 4.21
COc1ccccc1S(=O)(=O)N1C[C@@H]2N[C@H](C1)C2c1ccc(-c2ccccc2C)cc1 (some centres not stated) | -7.95*!
CCCNC(=O)N1[C@H](CO)[C@H](c2ccccc2-c2cccc(C)c2)[C@@H]1C#N | -1.59
COc1cccc(-c2ccc([C@@H]3[C@H]4CN(S(=O)(=O)c5cccs5)CCCCN4[C@H]3CO)cc2)c1 | 4.17
COc1ccccc1-c1ccc([C@H]2[C@@H](CO)N3CCCCN(C(=O)CN4CCOCC4)C[C@H]23)cc1 | -2.83
COc1ccccc1C#Cc1ccc([C@H]2[C@@H](C#N)N(C(=O)C3CCC3)[C@@H]2CO)cc1 | -7.84*
O=C(CCN1CCCCC1)N[C@H]1CC[C@H](CCn2cc(-c3cccc(F)c3)nn2)O[C@H]1CO | -1.53
COc1ccccc1NC(=O)N[C@H]1CC[C@@H](CCNS(=O)(=O)c2ccc(Cl)cc2)O[C@@H]1CO | 1.53
CN(C)CC(=O)N1[C@@H](C#N)[C@@H](c2ccc(-c3ccccc3F)cc2)[C@@H]1CO | 0.952
O=S(=O)(Cc1ccccc1)N1CCCCN2[C@H](C1)[C@H](c1ccc(-c3ccccc3)cc1)[C@@H]2CO | 2.83
Cc1ccc(S(=O)(=O)Nc2ccc3c(c2)C(=O)N(C)[C@@H]2CC[C@H](CC(=O)NCCc4ccncc4)O[C@@H]2CO3)cc1 | 0.209
COc1ccccc1-c1ccc([C@H]2[C@@H](C#N)N(C(=O)CN(C)C)[C@H]2CO)cc1 | -3.7*
COc1cccc(-c2ccc([C@H]3[C@@H](CO)N4CCCCN(S(=O)(=O)c5cccs5)C[C@H]34)cc2)c1 | 0.914
COc1cccc(-c2ccc([C@H]3[C@@H](CO)N4CCCCN(Cc5cncnc5)C[C@H]34)cc2)c1 | -6.61*
CCC(=O)N1CC(=O)N2[C@@H](CO)[C@H](c3ccc(C#CCc4ccccc4)cc3)[C@@H]2C1 | -3.78*
N#C[C@H]1[C@@H](c2ccccc2-c2cccc(F)c2)[C@@H](CO)N1C(=O)C1CCCCC1 | 1.19
SMILES | IDE exosite FP
CC(C)(O)C#Cc1ccc([C@@H]2[C@H]3CN(S(C)(=O)=O)CCCCN3[C@H]2CO)cc1 | -0.898
CN1CCCCN2[C@H](CO)[C@H](c3ccc(C#CC4(O)CCCC4)cc3)[C@H]2C1 | 3.52
C/C=C/c1ccc([C@@H]2[C@@H](CO)N(C(=O)C3CC3)[C@H]2CN(C)C(=O)CC)cc1 | 1.76
C[C@@H](NC(=O)C[C@@H]1C=C[C@H](NS(=O)(=O)c2cccc(F)c2)[C@H](CO)O1)c1ccccc1 | 3.74
Cc1ccccc1-c1ccc([C@H]2[C@@H](CO)N3CCCCN(C(=O)c4cccnc4)C[C@@H]23)cc1 | -4.79*
CC(=O)NC[C@H]1[C@H](c2ccccc2)[C@H](CO)N1C(=O)Cc1ccncc1 | 0.27
O=C(Nc1ccc(F)cc1)N1CC(=O)N2[C@H](CO)[C@@H](c3ccc(-c4ccc(F)cc4)cc3)[C@@H]2C1 | 0.748
CCCC#Cc1ccc([C@H]2[C@H](CO)N3C(=O)CN(C(=O)c4ccccc4)C[C@@H]23)cc1 | 4.08
CCCNC(=O)N1C[C@@H]2N[C@H](C1)C2c1ccc(-c2cccc(F)c2)cc1 (some centres not stated) | -0.438
CCS(=O)(=O)N1CCCCN2[C@H](CO)[C@H](c3ccc(-c4ccccc4C)cc3)[C@H]2C1 | -8.34*
O=C(CC1CC1)N1CC(=O)N2[C@@H](CO)[C@@H](c3ccc(-c4cccnc4)cc3)[C@@H]2C1 | -1.45
Cc1cccc(S(=O)(=O)N2CCCCN3[C@H](CO)[C@H](c4ccc(C#C[C@@H](C)O)cc4)[C@@H]3C2)c1 | 4.15
CN(C)C(=O)c1ccc(-c2ccc([C@@H]3[C@@H](CO)N4C(=O)CN(C(=O)C5CCCC5)C[C@@H]34)cc2)cc1 | 0.639
CCCNC(=O)N1CC(=O)N2[C@H](CO)[C@H](c3ccc(-c4ccncc4)cc3)[C@@H]2C1 | 0.131
CS(=O)(=O)N1[C@H](C#N)[C@H](c2ccccc2)[C@H]1CO | 4.94
O=C(c1cnccn1)N1CC(=O)N2[C@H](CO)[C@H](c3ccc(C#CCC4CCCC4)cc3)[C@@H]2C1 | 4.29
O=C(Cc1ccccn1)N1CC(=O)N2[C@H](CO)[C@@H](c3ccc(C#CC4CC4)cc3)[C@@H]2C1 | 0.65
CN(C)CC(=O)N1[C@H](C#N)[C@H](c2ccccc2-c2ccc(C(=O)N(C)C)cc2)[C@H]1CO | 0.605
CS(=O)(=O)N1CC(=O)N2[C@H](C1)[C@H](c1ccc(C#CCc3ccccc3)cc1)[C@@H]2CO | -3.39*
COc1cccc(S(=O)(=O)N2CCCCN3[C@H](C2)[C@@H](c2ccc(-c4ccccc4)cc2)[C@@H]3CO)c1 | 2.99
CCC(=O)N1CC(=O)N2[C@H](CO)[C@H](c3ccc(-c4ccccc4C)cc3)[C@@H]2C1 | -7.96*
Cn1cnc(S(=O)(=O)N2CCCCN3[C@H](CO)[C@H](c4ccc(-c5ccccc5F)cc4)[C@H]3C2)c1 | -4.56*
COc1cccc(C#Cc2ccc([C@@H]3[C@@H](CO)N(C(=O)C4CC4)[C@H]3C#N)cc2)c1 | 0.92
Cc1cccc(-c2ccc([C@H]3[C@H]4CN(S(=O)(=O)c5ccccc5C)CCCCN4[C@H]3CO)cc2)c1 | 4.51
O=C(Nc1ccccc1F)N1CCCCN2[C@H](C1)[C@@H](c1ccc(C3=CCCC3)cc1)[C@@H]2CO | 5
O=C(C1CC1)N1CC(=O)N2[C@H](C1)[C@H](c1ccc(Br)cc1)[C@@H]2CO | 0.661
O=C(Nc1ccccc1F)N1CC(=O)N2[C@@H](CO)[C@H](c3ccc(C#Cc4ccccc4)cc3)[C@@H]2C1 | -8.86*
COc1ccc(-c2ccc([C@@H]3[C@H](C#N)N(C(=O)NC4CCCCC4)[C@H]3CO)cc2)cc1 | 2
